The values that follow come from PubChem BioAssay AID504900 (The Scripps Research Institute Molecular Screening Center, 2011).

The list shows a part of the results. Unmarked numbers belong to inactive results. The source made the active and inactive calls. No stated cut-off is given here; in the data, active means inhibition above about 32%; inactive means the rest.

By inhibition is commonly meant the drop in the measured response relative to a control, in per cent.

This experiment deals with Mu-type opioid receptor (Homo sapiens) + Delta-type opioid receptor (Homo sapiens) (UniProt P35372+P41143). Kind of experiment: inverse agonists of MOR-DOR heterodimerization, confirmation, cell-based, luminescence (AID 504900).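 Further: 0% = cells with DMSO and 100% = wells lacking cells with DMSO.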 To be noted: cells expressing OPRM1/OPRD1 heterodimer, at 9.3 µM, hits give high values.
Sequence of Mu-type opioid receptor (Homo sapiens) + Delta-type opioid receptor (Homo sapiens) (P35372 whole entry, looked up): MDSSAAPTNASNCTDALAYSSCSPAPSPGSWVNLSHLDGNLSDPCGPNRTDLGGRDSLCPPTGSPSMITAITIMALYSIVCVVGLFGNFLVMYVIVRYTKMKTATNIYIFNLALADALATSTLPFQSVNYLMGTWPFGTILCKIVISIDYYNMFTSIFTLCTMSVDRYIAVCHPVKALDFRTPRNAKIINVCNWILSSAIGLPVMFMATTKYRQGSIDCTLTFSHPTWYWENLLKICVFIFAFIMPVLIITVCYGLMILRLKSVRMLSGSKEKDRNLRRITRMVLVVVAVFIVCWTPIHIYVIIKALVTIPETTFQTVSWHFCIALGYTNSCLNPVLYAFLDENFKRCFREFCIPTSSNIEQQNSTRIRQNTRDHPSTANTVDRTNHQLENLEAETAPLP
Sequence of Mu-type opioid receptor (Homo sapiens) + Delta-type opioid receptor (Homo sapiens) (P41143 whole entry, looked up): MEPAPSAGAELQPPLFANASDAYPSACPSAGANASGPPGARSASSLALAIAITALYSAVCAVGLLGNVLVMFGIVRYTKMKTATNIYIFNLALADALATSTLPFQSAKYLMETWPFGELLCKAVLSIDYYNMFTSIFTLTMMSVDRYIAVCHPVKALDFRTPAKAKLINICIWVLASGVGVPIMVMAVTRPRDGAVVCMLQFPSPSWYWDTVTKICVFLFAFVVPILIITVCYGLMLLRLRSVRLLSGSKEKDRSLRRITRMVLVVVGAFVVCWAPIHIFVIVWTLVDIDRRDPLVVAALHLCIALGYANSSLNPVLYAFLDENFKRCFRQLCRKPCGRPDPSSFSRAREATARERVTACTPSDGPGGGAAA
As for `Cc1cccc(N=Nc2c(O)[nH]c3ccc(F)cc23)c1`, the inhibition is 20.6%.
As for `Cc1cccc(C)c1NC(=O)C(Cl)C(=O)c1ccccc1` (centres undefined), the inhibition was -42.6%.
Consider `Cc1ccc2c(c1)C(O)(CC(=O)c1cccnc1)C(=O)N2` (centres undefined), for which the inhibition was 22.7%.
As to `Oc1ccc(N=Nc2nccs2)c(O)c1`, the inhibition is 12.6%.
Take `Cc1ccc(C(=O)CNc2ccc(F)cc2)cc1`: the inhibition is -20%.
Take `N#CC1=C(N)C(C#N)(C#N)[C@H](c2ccsc2)[C@H]2COCC=C12`: the inhibition is -0.3%.
Consider `O=C1C(=O)N(c2ccccc2)c2ccccc21`, for which the inhibition is -11.8%.
`CCOC(=O)CN1C(=O)C(=O)c2cc(C)ccc21`: the inhibition is -25.7%.
As to `CC(C)OC(=O)CN1C(=O)C(=O)c2ccccc21`, the inhibition is -355%.
For the compound `CCCCC(=O)NNC(=S)NC(=O)C(c1ccccc1)c1ccccc1`, the inhibition was -427%.
Take `Cc1cccc2c1N(CC(=O)OC(C)C)C(=O)C2=O`: the inhibition is -138%.
As to `O=C(CCl)NNc1cccc(Cl)n1`, the inhibition is 69.8% (active).
Turning to `COc1cc(NS(=O)(=O)c2ccc3ccccc3c2)c2ncccc2c1`, the inhibition was -82.7%.
For the compound `C=CCn1c(N)c(C(=O)OCC(C)C)c2nc3ccccc3nc21`, the inhibition was 14.8%.
As to `CCOc1ccc(NC(=O)c2cccc3c2C(=O)N(CC2CCCO2)C3)cc1` (centres undefined), the inhibition was -4.18%.
For `COC(=O)Cc1c(-c2[nH]c3ccccc3c2CC(=O)OC)[nH]c2ccccc12`, the inhibition was -123%.
`CN(C)/C=C1/Nc2ccccc2C1=O`: the inhibition was -27.4%.
With `O=[N+]([O-])/C=C/c1ccc2c(ccn2Cc2ccccc2)c1` the figure was -234%.
Take `Cc1ccc(NNC(=O)c2cccs2)cc1Cl`: the inhibition was -17.7%.
On to `CCOC(=O)CN1C(=O)C(O)(CC(=O)c2ccccn2)c2ccccc21` (centres undefined), for which the inhibition is 24.7%.
With `CSCCC(NC(=O)COc1ccccc1)C(=O)OCC(=O)c1cc2ccccc2o1` (centres undefined), the inhibition was 37.5% (active).
The value for `CN(c1ccccc1)S(=O)(=O)c1ccc(NC(=O)COc2ccccc2)cc1` was -21.8%; that for `O=C1C(=O)N(CC2COc3ccccc3O2)c2ccccc21` (centres undefined) was 15.2%; that for `CN(O)C(=S)c1ccccc1` was 16.7%.
